Laboratory results from ChEMBL document CHEMBL3433997, “St. Jude Leishmania screening dataset” (2016).

What follows are compounds tested against Solute carrier family 2, facilitated glucose transporter member 1 (Homo sapiens) (UniProt P11166) (assay: ST_JUDE_LEISH: Cytotoxicity at 2uM final concentration against transgenic Leishmania Mexicana promastigotes LmGLUT1 that are glucose transport deficient and complemented with the human glucose transporter GLUT1. Activity is measured by DNA content using SYBR green in vitro).
Assay type: functional

Chain of Solute carrier family 2, facilitated glucose transporter member 1 (Homo sapiens) (P11166 whole entry): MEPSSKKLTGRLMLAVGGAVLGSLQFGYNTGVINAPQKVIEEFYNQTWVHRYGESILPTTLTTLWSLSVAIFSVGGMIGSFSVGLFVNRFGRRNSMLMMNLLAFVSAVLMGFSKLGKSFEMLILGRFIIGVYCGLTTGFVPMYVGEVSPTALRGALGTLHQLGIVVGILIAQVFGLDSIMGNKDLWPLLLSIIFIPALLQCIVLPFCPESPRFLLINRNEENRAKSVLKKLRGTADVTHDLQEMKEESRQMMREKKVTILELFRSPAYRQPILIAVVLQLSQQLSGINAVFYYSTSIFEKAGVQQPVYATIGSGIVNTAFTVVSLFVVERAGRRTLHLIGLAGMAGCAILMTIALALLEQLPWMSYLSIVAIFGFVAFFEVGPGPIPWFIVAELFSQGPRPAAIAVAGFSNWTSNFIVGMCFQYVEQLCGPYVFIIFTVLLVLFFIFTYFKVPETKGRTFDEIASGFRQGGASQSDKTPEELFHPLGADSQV

Compound | inhibition
FC(F)(F)c1ccc2[nH]c(-c3ccc(-c4ccc(CN5CCN(c6cnccn6)CC5)cc4)s3)nc2c1 | 2.24%
CCCS(=O)(=O)c1nc(S(=O)(=O)c2ccc(Cl)cc2)c(N2CCCCC2)s1 | 0.14%
Cc1cccc(-c2ccc(CNC3CCN(CC4Cn5c(=O)ccc6ccc(F)c4c65)CC3)cn2)c1 (stereo not given) | 6.75%
CCC[C@@H]([C@@H](CC1CCCCC1)C(=O)N[C@H](C(=O)Nc1nccs1)[C@@H](C)OCc1ccccc1)N(O)C=O | 6.17%
COc1ccc(C2C(C(=O)Nc3ccccc3)=C(C)Nc3c(C(=O)Nc4ccccc4)cnn32)cc1 (stereo not given) | 2.83%
O=C(Nc1ccccc1F)NC1CCN(c2ccnc(Nc3ccc(F)cc3)n2)CC1 | 2.94%
COc1ccc(C2CCN(CCCCNC(=O)c3ccc(NC(=O)c4ccc(Cl)cc4)cc3)CC2)cc1Cl | -0.02%
O=C(NCc1cccc(C(F)(F)F)c1)[C@@H]1CCCN1C(=O)c1ccc(O)c(-c2ccc(Cl)c(Cl)c2)c1 | -0.44%
O=C(CCc1c[nH]cn1)Nc1ccc(-c2cccc(-c3nc4ccccc4[nH]3)c2)cc1 | 0.28%
O=C(/C=C/c1ccc(Cl)c(Cl)c1)NCCCCCN1CCC(CCNC(=O)/C=C/c2ccc(Cl)c(Cl)c2)CC1 | 1.63%
COc1ccc2nccc([C@@H](O)CN3CCC(NCc4ccc5scnc5c4)CC3)c2c1 | 3.81%
O=C(c1ccc(-c2ccc(-c3nc4cc(F)ccc4[nH]3)cc2)cc1)N1CCCCC1CN1CCC(O)C1 (stereo not given) | 4.53%
O=C(CN1C(=O)CC1S(=O)(=O)Cc1ccco1)NCCCCCCc1ccc(F)cc1 (stereo not given) | -0.99%
COc1ccc(Cl)cc1-c1nc(C(=O)NCCN2CCCCC2)c(C)s1 | 1.59%
CCCN1CCN(Cc2ccc(C(=O)Nc3ccc(Cl)cc3)cc2)CC1 | 5.31%
C[C@@H](N/C(=N\c1ccc(-c2ccccc2)cc1)Nc1ccc(C#N)cc1O)c1ccc(Br)cc1 | 2.33%
CC(C)C[C@H](NC(=O)c1cccc(F)c1)C(=O)N[C@H](/C=N/NC(=O)c1ccccc1)CCc1ccccc1 | -1.39%
COc1cc(OC)cc(-c2nn(-c3ccc([N+](=O)[O-])cc3Cl)c(=S)n2CC2CCCO2)c1 (stereo not given) | 3.14%
CN(c1ccc2c(c1)nc(NCc1ccc(F)cc1)n2C)c1ccnc(Nc2ccc(CS(C)(=O)=O)cc2)n1 | -0.61%
O=C(C=Cc1ccc(Cl)c(Cl)c1)NCCCCCN1CCC(CCNS(=O)(=O)c2ccc(F)cc2)CC1 | 1.24%

Compound | inhibition
CN(C)CCOc1cc(NC(=O)Nc2ccc(Cl)cc2C(F)(F)F)ccc1I | 3.57%
O=C(Nc1ccc2c(ccn2C2CCCN(Cc3cc(F)cc(F)c3F)CC2)c1)c1ccco1 (stereo not given) | 1.97%
O=[N+]([O-])c1cccc(C=NNc2nc(=Nc3ccccc3)[nH]c(=Nc3ccccc3)[nH]2)c1 | 4.34%
Cn1nc(C(F)(F)F)cc1-c1ccc(C(=O)Nc2ccc3c(c2)CNCC3(C)C)s1 | 4.85%
CN1CCN(Cc2cccc(Nc3nccc(Nc4ccc(Oc5ccccc5)cc4)n3)c2)CC1 | 1.89%
COc1ccccc1C(=O)C1CCCN(C(=O)c2ccccc2C(F)(F)F)C1 (stereo not given) | -0.79%
CN(C)C(C)(C)CN(Cc1ccc(-c2ccc(C(F)(F)F)cc2)cc1)C(=O)Cn1c(CCc2cccc(F)c2F)nc(=O)c2ccccc21 | 1.52%
CCCN(CCC)CCCOc1ccc(C(=O)c2c(-c3ccc(OCCCN(CCC)CCC)cc3)oc3ccc(Cl)cc23)cc1 | 70.8%
CN(C)Cc1cccc(-c2ccc(NC(=O)c3ccc4c(=O)n(Cc5cnn(C)c5)cnc4c3)cc2)c1 | 1.78%
N=C(N)NC(=O)Nc1cc(Cl)c(Cl)c(Br)c1 | 6.7%
O=C(NC(CCCN1CCC2(CC1)OCc1ccccc12)c1ccc(Cl)c(Cl)c1)c1cc(C(F)(F)F)cc(C(F)(F)F)c1 (stereo not given) | 1.7%
Fc1ccc(-c2oc(C3CCN(CCc4ccc(-c5noc(=S)[nH]5)cc4)CC3)nc2COCC(F)(F)F)cc1 | 8.65%
CC(C)C1=CC(=NOS(=O)(=O)c2ccccc2)C=C(C(C)C)C1=O | 0.62%
Cn1cnc(CCNC(=O)c2ccc(-c3ccc(-c4nc5cc(F)ccc5[nH]4)cc3)cc2)c1 | 5.05%
COc1cc2nc(NCc3ccc(S(N)(=O)=O)cc3)nc(Nc3ccc(Oc4ccccc4)cc3)c2cc1OC | 4.15%
CCC(C)OC(=O)C1=C(C)NC2=C(C(=O)CC(c3ccc(OC)c(OC)c3)C2)C1c1cccc(O)c1 (stereo not given) | 4.07%
N=C(Nc1ccccc1)Nc1cccc(Cc2ccc([N+](=O)[O-])cc2)n1 | 5.43%
CCC(C)NS(=O)(=O)c1ccc2nc(Nc3cccc(SC)c3)n(C(C)C(C)C)c2c1 (stereo not given) | 3.91%
CCCCCCN1CCCN(Cc2ccc(C(=O)Nc3ccc(F)c(F)c3)cc2)CC1 | 17.1%
c1cc(CNCCc2ccncc2)cc(-c2cccc(-c3nc4ccccc4[nH]3)c2)c1 | 13.1%

The compounds below were run against Hexose transporter 1 (Plasmodium falciparum) (UniProt O97467) (assay: ST_JUDE_LEISH: Cytotoxicity at 2uM final concentration against transgenic Leishmania Mexicana promastigotes LmPfHT that are glucose transport deficient and complemented with the Plasmodium falciparum hexose transporter. Activity is measured by DNA content using SYBR green in vitro).
Assay type: functional

Compound | inhibition
FC(F)(F)c1ccc2[nH]c(-c3ccc(-c4ccc(CN5CCN(c6cnccn6)CC5)cc4)s3)nc2c1 | 1.86%
CCCS(=O)(=O)c1nc(S(=O)(=O)c2ccc(Cl)cc2)c(N2CCCCC2)s1 | 0.19%
Cc1cccc(-c2ccc(CNC3CCN(CC4Cn5c(=O)ccc6ccc(F)c4c65)CC3)cn2)c1 (stereo not given) | 7.42%
CCC[C@@H]([C@@H](CC1CCCCC1)C(=O)N[C@H](C(=O)Nc1nccs1)[C@@H](C)OCc1ccccc1)N(O)C=O | 3.62%
COc1ccc(C2C(C(=O)Nc3ccccc3)=C(C)Nc3c(C(=O)Nc4ccccc4)cnn32)cc1 (stereo not given) | 0.21%
O=C(Nc1ccccc1F)NC1CCN(c2ccnc(Nc3ccc(F)cc3)n2)CC1 | 2.19%
COc1ccc(C2CCN(CCCCNC(=O)c3ccc(NC(=O)c4ccc(Cl)cc4)cc3)CC2)cc1Cl | 0.63%
O=C(NCc1cccc(C(F)(F)F)c1)[C@@H]1CCCN1C(=O)c1ccc(O)c(-c2ccc(Cl)c(Cl)c2)c1 | -0.25%
O=C(CCc1c[nH]cn1)Nc1ccc(-c2cccc(-c3nc4ccccc4[nH]3)c2)cc1 | 0.66%
O=C(/C=C/c1ccc(Cl)c(Cl)c1)NCCCCCN1CCC(CCNC(=O)/C=C/c2ccc(Cl)c(Cl)c2)CC1 | -0.93%
COc1ccc2nccc([C@@H](O)CN3CCC(NCc4ccc5scnc5c4)CC3)c2c1 | 2.6%
O=C(c1ccc(-c2ccc(-c3nc4cc(F)ccc4[nH]3)cc2)cc1)N1CCCCC1CN1CCC(O)C1 (stereo not given) | 4.9%
O=C(CN1C(=O)CC1S(=O)(=O)Cc1ccco1)NCCCCCCc1ccc(F)cc1 (stereo not given) | 1.25%
COc1ccc(Cl)cc1-c1nc(C(=O)NCCN2CCCCC2)c(C)s1 | 2.9%
CCCN1CCN(Cc2ccc(C(=O)Nc3ccc(Cl)cc3)cc2)CC1 | 4.24%
C[C@@H](N/C(=N\c1ccc(-c2ccccc2)cc1)Nc1ccc(C#N)cc1O)c1ccc(Br)cc1 | 2.45%
CC(C)C[C@H](NC(=O)c1cccc(F)c1)C(=O)N[C@H](/C=N/NC(=O)c1ccccc1)CCc1ccccc1 | 3.32%
COc1cc(OC)cc(-c2nn(-c3ccc([N+](=O)[O-])cc3Cl)c(=S)n2CC2CCCO2)c1 (stereo not given) | -3.05%
CN(c1ccc2c(c1)nc(NCc1ccc(F)cc1)n2C)c1ccnc(Nc2ccc(CS(C)(=O)=O)cc2)n1 | -0.52%
O=C(C=Cc1ccc(Cl)c(Cl)c1)NCCCCCN1CCC(CCNS(=O)(=O)c2ccc(F)cc2)CC1 | 0.05%

Compound | inhibition
CN(C)CCOc1cc(NC(=O)Nc2ccc(Cl)cc2C(F)(F)F)ccc1I | 1.15%
O=C(Nc1ccc2c(ccn2C2CCCN(Cc3cc(F)cc(F)c3F)CC2)c1)c1ccco1 (stereo not given) | -3.49%
O=[N+]([O-])c1cccc(C=NNc2nc(=Nc3ccccc3)[nH]c(=Nc3ccccc3)[nH]2)c1 | 7.8%
Cn1nc(C(F)(F)F)cc1-c1ccc(C(=O)Nc2ccc3c(c2)CNCC3(C)C)s1 | 0.03%
CN1CCN(Cc2cccc(Nc3nccc(Nc4ccc(Oc5ccccc5)cc4)n3)c2)CC1 | 7.05%
COc1ccccc1C(=O)C1CCCN(C(=O)c2ccccc2C(F)(F)F)C1 (stereo not given) | -0.77%
CN(C)C(C)(C)CN(Cc1ccc(-c2ccc(C(F)(F)F)cc2)cc1)C(=O)Cn1c(CCc2cccc(F)c2F)nc(=O)c2ccccc21 | 0.48%
CCCN(CCC)CCCOc1ccc(C(=O)c2c(-c3ccc(OCCCN(CCC)CCC)cc3)oc3ccc(Cl)cc23)cc1 | 49.3%
CN(C)Cc1cccc(-c2ccc(NC(=O)c3ccc4c(=O)n(Cc5cnn(C)c5)cnc4c3)cc2)c1 | 2.88%
N=C(N)NC(=O)Nc1cc(Cl)c(Cl)c(Br)c1 | 5.82%
O=C(NC(CCCN1CCC2(CC1)OCc1ccccc12)c1ccc(Cl)c(Cl)c1)c1cc(C(F)(F)F)cc(C(F)(F)F)c1 (stereo not given) | 0.26%
Fc1ccc(-c2oc(C3CCN(CCc4ccc(-c5noc(=S)[nH]5)cc4)CC3)nc2COCC(F)(F)F)cc1 | 7.22%
CC(C)C1=CC(=NOS(=O)(=O)c2ccccc2)C=C(C(C)C)C1=O | 4.11%
Cn1cnc(CCNC(=O)c2ccc(-c3ccc(-c4nc5cc(F)ccc5[nH]4)cc3)cc2)c1 | 5.92%
COc1cc2nc(NCc3ccc(S(N)(=O)=O)cc3)nc(Nc3ccc(Oc4ccccc4)cc3)c2cc1OC | 4.39%
CCC(C)OC(=O)C1=C(C)NC2=C(C(=O)CC(c3ccc(OC)c(OC)c3)C2)C1c1cccc(O)c1 (stereo not given) | 0.16%
N=C(Nc1ccccc1)Nc1cccc(Cc2ccc([N+](=O)[O-])cc2)n1 | 3.98%
CCC(C)NS(=O)(=O)c1ccc2nc(Nc3cccc(SC)c3)n(C(C)C(C)C)c2c1 (stereo not given) | 4.3%
CCCCCCN1CCCN(Cc2ccc(C(=O)Nc3ccc(F)c(F)c3)cc2)CC1 | 18.5%
c1cc(CNCCc2ccncc2)cc(-c2cccc(-c3nc4ccccc4[nH]3)c2)c1 | 12.2%
